Screening results as filed in PubChem BioAssay.
The list is not random: actives were taken first. Their share in the collection is about 6.5%.
LASV entry inh – blocks Lassa virus binding to or entry into cells | Lassa virus pseudotype entry inhibition, cell reporter | Potency, µM (highest dose often 37.9 µM), for inactives: top-dose activity change, negative = inhibition, hits mostly inhibitors | 300,000 tested, 1.2% active; calls by dose curve; tested in HEK293 cells; further: potency means the concentration at half of the fitted maximal effect; nearly all actives have a fitted effect of over 50% in size
VACV mCherry inh – vaccinia inhibition (mCherry reporter). Vaccinia virus mCherry reporter infection, fluorescence. Potency, µM (top dose mostly 36.5 µM), for inactives: top-dose activity change, negative = inhibition, hits mostly inhibitors. 310,000 tested, 0.63% active; calls by dose curve; tested in A549 cells; further: potency means the concentration at half of the fitted maximal effect; nearly all actives have a fitted effect of over 35% in size
MARV entry inh – inhibitors of Marburg virus binding or cell entry | AID 540276 | 300,000 tested, 1.8% active | Potency, µM (doses to about 37.8 µM), for inactives: at the top dose activity change, negative = inhibition, most hits filed as inhibitors | Marburg virus pseudotyped entry inhibition, cell reporter; calls by dose curve; tested in HEK293 cells; further: potency means the concentration at half of the fitted maximal effect
HCMV inh – inhibitors of human cytomegalovirus | HFF cells, HCMV-luciferase reporter, 72 h; stronger effect = lower value | activity change, negative = inhibition, % at 57.5 µM | 410,000 tested, 4.5% active; in the data active means activity change below about -60%; inconclusive means no clear call, values can overlap the other calls; inactive means above about -39%
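Steps: HFFs plated, 16 h 37C; compounds added; HCMV-luciferase added to MOI 1 PFU/cell; 72 h 37C; OneGlo reagent, 5 min room temperature; luminescence read, normalized to controls.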
VACV Venus inh – inhibitors of vaccinia virus (Venus reporter); Vaccinia virus Venus reporter expression, fluorescence; Potency, µM (highest dose often 36.5 µM), without a hit: top-dose activity change, negative = inhibition, actives largely listed as inhibitors; 330,000 tested, 0.46% active; calls by dose curve; tested in A549 cells; further: potency means the concentration at half of the fitted maximal effect; nearly all actives have a fitted effect of over 30% in size
FMDV inh – antivirals against foot and mouth disease virus; FMDV antiviral cell-based qHTS; Potency, µM (series often up to 57.9 µM), without a hit: top-dose activity change, negative = inhibition, actives largely listed as inhibitors; 410,000 tested, 1.2% active; AID 1159524; calls by dose curve; tested in HEK293T cells; further: read-out not given here; potency means the concentration at half of the fitted maximal effect; nearly all actives have a fitted effect of over 45% in size
* marks the source's active call; other numbers are inactive results; i = inactive; u = inconclusive; x = no result given; ! = not confirmed by another sample; [ ] = remark or other dose. On the % scale 0 is the no-effect control and ±100 the full control effect.

SMILES	LASV entry inh	VACV mCherry inh	MARV entry inh	HCMV inh	VACV Venus inh	FMDV inh
Cc1cc(C)cc(N2C(=O)NC(=O)/C(=C/c3cccn3-c3ccc(Cl)cc3)C2=O)c1	u	i	u	70	2%	14µM*
Cc1cn2c(=O)cc(COC(=O)COc3ccc(C)c(C)c3)nc2s1	0%[46.1 µM]	-6%	x	21	-6%	0%
COC(=O)c1cc2sccc2n1Cc1ccc(F)cc1	-4%[46.1 µM]	-12%	x	u	-15%	-20%
CCOc1ccc(CCNC(=O)c2cc3c(-c4cccc(OC)c4)nn(C)c3s2)cc1OCC	u	u	u	-63*	u	u
CCCCOC(=O)c1ccc(NC(=O)CSc2nc3c(c(=O)[nH]2)CCC3)cc1	-14%[46.1 µM]	-3%	17%[46.1 µM]	-9	6%	-12%
CCOC(=O)C1=C(C)OC(N)=C(C#N)C1c1cccs1 (configuration not stated)	1%	-9%	12%[46.1 µM]	-12	-1%	-18%
COc1cc(C(CC(=O)NCc2ccccc2)N2Cc3ccccc3C2=O)cc(OC)c1OC (configuration not stated)	8%[46.1 µM]	-10%	x	10	-10%	30%
O=C1C(Cl)=C(N2CCOCC2)C(=O)N1CCc1ccccc1	-21%	-19%	-8%	65	0%	-16%
CCOc1ccc(OCCSc2nc3ccccc3[nH]2)cc1	-6%	-6%	-21%	-76*	-28%	x
C[C@]12C=CC(=O)C=C1CC[C@@H]1C2=CC[C@]2(C)[C@@H](C(=O)CN3CCN(c4cc(N5CCCC5)nc(N5CCCC5)n4)CC3)CC[C@@H]12	-25%	1µM*	5.6µM*	u	u	-4%
COc1cc(/C=C2/SC(=NCc3ccccc3)N(Cc3ccccc3)C2=O)ccc1O	-25%	-12%	3%	-11	22%	-18%
COCc1c(C(=O)OCC(=O)N2c3ccccc3CC2C)oc2ccccc12 (configuration not stated)	7%	x	6%	13	x	21%
COc1ccc(CCNC(=O)c2ccc(CS(=O)(=O)c3ccc(C)cc3)o2)cc1OC	u	i	u	-28	-8%	32µM*
CCO[C@@H](Cc1ccc(OCCc2ccc(OS(C)(=O)=O)cc2)cc1)C(=O)O	x	x	x	3	x	x
Cc1noc(Cn2c(=O)c3cc4c(cc3n(CC(=O)Nc3ccccc3F)c2=O)OCO4)n1	10%[46.1 µM]	5%	x	20	-1%	-7%
COc1ccc(CCN2C(=O)N(c3ccc(C)cc3)C(=O)C2CC(=O)Nc2ccc(F)cc2)cc1 (configuration not stated)	u	-22%	-12%[46.1 µM]	11	-20%	41%
CC(C)(C)OC(=O)NCc1ccc(CNC(=O)c2ncn(Cc3ccccc3)c2C(=O)NCc2ccc(CNC(=O)OC(C)(C)C)cc2)cc1	x	-12%	x	4	-7%	-23%
NC(N)=NC(N)=Nc1ccc2ccccc2c1	x	x	x	-69*	x	-7%
CCOc1ccccc1Nc1nc(-c2sc(C)nc2C)cs1	-5%[46.1 µM]	3.5µM*	u	59	u	4%
COc1ccc(COC(=O)C2=C(C)NC(=O)NC2c2ccc(O)c(OC)c2)cc1 (configuration not stated)	u	i	-8%	-68*	-17%	x
CCOC(=O)c1oc2ccc(S(=O)(=O)Nc3ccc4c(c3)n(C)c(=O)n4C)cc2c1C	-27%	i	u	-65*	0%	x
CCCNC(=O)Cn1c(=O)/c(=C/c2ccc(-c3ccc([N+](=O)[O-])cc3)o2)s/c1=C\C(=O)C(C)(C)C	2%[46.1 µM]	u	u	-96*	59%	-1%
O=C(Nc1ccc(Cl)cc1Cl)C1=Cc2ccccc2OC1	13µM*	-26%	u	69	-17%	-32%
CCN1CCN(C(=O)c2sc3ncnc(NCC4CCCO4)c3c2C)CC1 (configuration not stated)	x	-10%	x	x	-4%	-9%
CC(C)Oc1ccc(C(=O)N(Cc2ccc(N(C)C)cc2)C2CCS(=O)(=O)C2)cc1 (configuration not stated)	1%[46.1 µM]	-7%	-24%[46.1 µM]	6	-8%	-14%
SMILES	LASV entry inh	VACV mCherry inh	MARV entry inh	HCMV inh	VACV Venus inh	FMDV inh
Cc1cc(C)c(NC(=O)Cc2csc(C)n2)c(Cl)c1	u	3%	-5%[46.1 µM]	-61*	-12%	5%
CC1=Nc2ccccc2N=C(NC(=O)c2ccccc2)C1c1ccc(Cl)cc1 (configuration not stated)	u	-25%	u	-63*	-5%	-17%
CC1=C(C(=O)Nc2ccccc2)C(c2cccc(O)c2)n2nc(-c3ccccc3Cl)nc2N1 (configuration not stated)	-7%[46.1 µM]	-5%	-29%[46.1 µM]	26	-4%	-17%
CCn1ccc2cc(S(=O)(=O)N3CCC(C(=O)NCCc4ccccc4Cl)CC3)ccc21	u	-21%	x	-6	-15%	-13%
CCc1ccc(C(=O)Nn2c(C)nc3ccccc3c2=O)cc1	x	x	x	85	x	4%
Cc1ccc2nc(Cl)c3nnnn3c2c1	1%[46.1 µM]	i	2%[46.1 µM]	x	-2%	13µM*
O=c1c(-c2ccc(Cl)cc2)nc2cnc(N3CCNCC3)nc2n1-c1ccccc1	x	x	x	x	x	-21%
Cc1cc2c(=Cc3ccc(N(C)C)cc3)c3ccccc3n2[n+]1C	2.2µM*	21%	u	-97*	254%	0%
c1ccc(CNc2c(-c3cccc(SC4CCCCC4)c3)nc3ccccn23)cc1	x	-18%	x	-35	u	22µM*
O=C(Cc1ccc(-c2ccccc2)cc1)NCCS(=O)(=O)N1CCN(c2ccccc2F)CC1	u	i	x	32	-19%	-9%
CCc1ccc2nc(N=C(N)N)nc(C)c2c1	-5%	u	u	-87*	u	u
O=C(Cc1ccc(Cl)cc1)NCCc1c[nH]c2ccccc12	x	x	x	15	x	-20%
O=C(NCc1cccs1)c1ccc(N2CCCCC2)nc1	-16%	-10%	-2%	21	u	x
O=C(Cn1ncc(Cl)c(Cl)c1=O)N1CCN(S(=O)(=O)c2ccc3ccccc3c2)CC1	u	u	1.8µM*	-86*	u	28µM*
CCCCCCOc1ccc(NC(=O)CC2C(=O)N(CC)C(=S)N2Cc2ccco2)cc1 (configuration not stated)	u	u	u	-90*	u	-12%
O=C(Nc1nc2ccc(F)cc2s1)C1CCN(S(=O)(=O)c2cc([N+](=O)[O-])ccc2Cl)CC1	u	u	u	-6	u	20µM*
CCC(Cc1ccccc1)NC(=O)Cn1ncc2c3ccccc3n(Cc3ccccc3)c2c1=O (configuration not stated)	u	u	2%[46.1 µM]	-99*	-16%	0%
Cc1cc(O)cc(O)c1-c1onc(C(F)(F)F)c1-c1cscn1	-26%	x	u	-71*	u	u
O=C(Cc1ccc(OCCc2ccccc2)cc1)NO	x	12%	x	x	-8%	x
COc1ccc(S(=O)(=O)Nc2ccc(C)cc2)cc1N(C)S(=O)(=O)c1ccc(Cl)cc1	u	u	u	-99*	18µM*	x
CCCc1c(CC)c(=N)c2ccccc2n1C	-18%[14.3 µM]	-22%	-12%	-87*	-23%	u
COc1cc2nc(N3CCCCC3)nc(NC3CC3)c2cc1OC	x	-4%	x	x	-20%	x
CC(=O)c1c(C)[nH]c(C(=O)Nc2nc(C)cs2)c1C	2.2µM*	-5%	1.8µM*	-38	-1%	-87%
NNC(=O)CCN(Cc1ccco1)S(=O)(=O)c1ccc(Cl)cc1	x	x	x	-67*	x	-15%
CCCCNC(=S)Nc1ccc([N+](=O)[O-])cc1	u	u	u	-75*	u	17%
